# KLF5 inhibitor = kruppel-like factor 5 inhibition; DLD-1 KLF5 promoter-luciferase reporter, luminescence; inhibition, % at 5 µM; AID 1700; actives 0.23% (n = 290,000);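 active = inhibition above a per-plate limit of that plate's mean compound inhibition plus 3 SD, cut at about 60% in these data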;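 note: 0% = DMSO wells and 100% = LY294002 at 200 µM; higher means less KLF5 promoter-driven luciferase light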
# Ba/F3 V617F tox = loss of viability in JAK2V617F-driven Ba/F3 cells; Ba/F3 EpoR-JAK2V617F viability, ATP luminescence; inhibition, % at 5.6 µM; actives 1.1% (n = 220,000);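 active = inhibition above the campaign mean plus 3 SD over all tested compounds, cut at about 24% in these data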;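 note: cytokine-independent growth of Ba/F3 cells driven by EpoR plus mutant JAK2; 0% = DMSO-treated cells and 100% = JAK inhibitor I control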
# APP transl inh = APP translation inhibition; actives 0.82% (n = 190,000); inhibition, % at 2 µM; SH-SY5Y APP 5'UTR-luciferase reporter, luminescence; AID 1285;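 active = inhibition above a set limit, derived from the sample mean plus 3 SD, cut at about 45% in these data; inconclusive = one replicate passes the limit while the other fails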
# aSyn 5UTR inh = 5' untranslated region of α-synuclein, MLPCN primary screen; alpha-synuclein 5'UTR reporter, inhibitor activity; inhibition, % (tested at 7.5 µM); actives 0.82% (n = 300,000); in the data active = inhibition above about 60%; inconclusive = no clear call, values can overlap the other calls;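 note: H4 neuroglioblastoma cells stably carrying SNCA 5'UTR luciferase fusion; 0% = DMSO wells and 100% = positive control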
# IEC-6 tox = kills IEC-6 intestinal cells in KLF5 counter-screen; inhibition, % at 5 µM; AID 1825; IEC-6 cytotoxicity, luminescence viability; actives 0.78% (n = 290,000); in the data active = inhibition above about 22%;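 note: 0% = plate median of test compound wells and 100% = cytotoxic reference compound wells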
# BaF3 parental = parental Ba/F3 viability inhibition as JAK2V617F counter-screen; CellTiter-Glo ATP luminescence; inhibition, % at 5.6 µM; actives 1.1% (n = 220,000); AID 1486;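 active = inhibition above a per-campaign cutoff, the mean inhibition of all tested compounds plus 3 SD, cut at about 27% in these data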;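 note: 0% = DMSO wells and 100% = JAK Inhibitor I control wells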
# Active calls of the source: *; ? = inconclusive; · = not tested or not shown. Only some compounds are listed: those with a hit (about 2.2% of all), similar ones and a draw of the others.
SMILES,KLF5 inhibitor,Ba/F3 V617F tox,APP transl inh,aSyn 5UTR inh,IEC-6 tox,BaF3 parental
NC(=S)N/N=C/c1ccccc1OCCSc1ccc(Cl)cc1,-21.6,44.5*,-35.6,2.0,-0.5,44.0*
COc1ccc(NC(=O)CCS(=O)(=O)c2ccccc2Cl)cc1S(=O)(=O)Nc1ccc(Cl)cc1,-5.5,15.6,-4.0,-19.6,10.4,68.9*
CC(=O)NC1CCCc2c1cnn2-c1ccc(C(C)(C)C)cc1 (stereo not given),-31.6,·,·,-10.4,-0.6,·
CCC(C)NC(=O)C1CCC(CNS(=O)(=O)c2ccccc2)CC1 (stereo not given),-21.7,·,·,9.3,-2.4,·
CC(C)C(C(=O)Nc1ccc(N2CCOCC2)cc1)N1C(=O)c2ccccc2C1=O (stereo not given),-12.6,-1.9,6.0,-1.1,5.0,60.4*
O=C(Nc1ccccn1)c1cc2ccccc2o1,-34.1,0.4,-85.9,41.9,6.2,6.6
CC(C)N=c1scc(-c2ccco2)n1/N=C/c1ccc(O)c(O)c1,-38.8,96.0*,-2.2,·,8.8,73.4*
COc1ccc(CCn2c(N)c(C(=O)NCc3ccco3)c3nc4ccccc4nc32)cc1OC,-5.4,-1.6,8.9,-51.2,-3.0,3.2
COc1ccc(OC)c(NC(=O)Nc2cccnc2)c1,-25.4,·,·,·,2.9,·
COc1cc2c(cc1OC)C(c1ccccc1N)=NCC2,-0.7,38.5*,·,-1.2,1.4,47.4*
CN(C)S(=O)(=O)c1ccc(NC(=O)N2CCN(c3cccc(C(F)(F)F)c3)CC2)cc1,23.7,4.4,0.3,49.3,3.9,11.0
c1ccc(-c2nnc(-c3ccccn3)s2)nc1,-93.5,4.5,·,78.4*,-1.5,9.9
CC(C)CCNc1nc(N)c([N+](=O)[O-])c(NCC2CCCO2)n1 (stereo not given),13.6,-0.5,-18.6,61.6*,0.0,6.6
O=C(N/N=C/c1ccc[nH]1)c1ccc(COc2cccc3cccnc23)cc1,-21.6,86.5*,46.1*,104.0*,38.7*,80.4*
Fc1cccc(NC(=S)NNc2c3ccccc3nc3ccccc23)c1,-20.1,-3.0,53.5*,-7.5,8.4,7.3
CCN(CC)c1ccc(NC2=C(Cl)C(=O)c3ccccc3C2=O)cc1,-62.6,-2.5,95.5*,·,9.0,-0.4
CCN(CC)CCN(C(=O)c1cc2c(ccc3ccccc32)oc1=O)c1nc2cc3c(cc2s1)OCCO3,-84.1,·,·,78.2*,-7.7,·
CNC(=S)Nc1ccc(Br)cc1,-6.0,-0.4,4.0,-35.1,6.2,7.5
CCc1c(C)nc(Nc2nc(C)c3ccc(OC)cc3n2)[nH]c1=O,-25.1,-4.3,2.8,-51.8,5.3,2.2
COc1ccc(NC(=O)C2CCCN(S(=O)(=O)c3ccccc3)C2)c(OC)c1 (stereo not given),-17.9,·,·,-4.3,-3.3,·
O=C1c2ccccc2C(=O)c2c1ncn2-c1ccccc1,-33.6,1.7,-2.5,70.3*,-0.5,2.9
Cc1cnc(NC(=O)C2COc3ccccc3O2)s1 (stereo not given),-113.3,-6.6,-144.1,71.5*,-1.3,2.3
CCOC(=O)c1cnc(-n2nc(C)cc2C)nc1NCc1ccccc1,-15.8,0.8,6.9,26.6,7.5,1.2
S=C(Nc1ccccc1)N(Cc1ccccc1)Cc1ccncc1,6.6,-2.6,-2.8,9.0,-1.2,5.3
Cc1ccc2nc(NC3=NCN(Cc4ccc5c(c4)OCO5)CN3)nc(C)c2c1,6.0,62.9*,93.8*,·,9.1,69.9*
SMILES,KLF5 inhibitor,Ba/F3 V617F tox,APP transl inh,aSyn 5UTR inh,IEC-6 tox,BaF3 parental
CCOC(=O)c1sc2nc(CSc3ccccc3)nc(N3CCCN(C)CC3)c2c1C,16.9,4.7,18.4,78.3*,4.0,1.6
Clc1ccc2nc(N3CCCCC3)[nH]c2c1,-166.0,2.4,-119.1,-123.3,3.8,2.6
O=C(COc1ccccc1-c1ccccc1)N/N=C/c1ccc2ccccc2c1,-11.3,-1.2,96.3*,-59.2,-1.6,4.1
O=C(Nc1cccc(C(F)(F)F)c1)c1ccc2nc(-c3ccco3)c(-c3ccco3)nc2c1,1.5,3.0,-11.6,15.6,-0.9,49.1*
Cc1oc(-c2cc3c(cc2Cl)OCO3)nc1CN1CCCC1c1ccc(F)cc1 (stereo not given),-41.2,-4.9,-6.6,-12.3,-3.0,4.3
Cc1cc(C(=O)N2CC=C(c3ccccc3)CC2)c2ccccc2n1,·,·,·,43.3,·,·
O=C(Nc1cccc(C(F)(F)F)c1)Oc1ccc(Cl)c2cccnc12,-6.8,-4.8,·,75.1*,-3.0,1.7
N#Cc1c(-c2ccccc2)c(-c2ccccc2)nn(CC(=O)NNC(=O)Nc2ccccc2)c1=O,23.7,19.6,3.1,-91.8,15.5,43.2*
CCOc1ccccc1NC(=O)CN(C)S(=O)(=O)c1ccc2[nH]c(=O)oc2c1,-7.2,·,·,-2.1,1.0,·
Oc1ccccc1/C=N/Nc1ncc(Br)cn1,-77.1,2.8,57.0*,5.0,-5.2,4.5
CCN(CC)c1ccc(Nc2cc3n(c(=O)n2)CCc2cc(OC)c(OC)cc2-3)cc1,-59.9,·,·,74.2*,2.9,·
CCN(CC)C(=O)Cn1cc(C(=O)C(=O)NCCc2c[nH]c3ccccc23)c2ccccc21,-22.7,·,·,-13.0,-0.9,·
Cc1ccc(CSc2ncnc3ccccc23)cc1,-1.7,3.8,-21.1,-29.7,-1.4,3.3
Cc1nnc(SCC(=O)Nc2sc3c(c2C(=O)c2ccccc2)CCCC3)s1,9.6,3.6,-8.7,-16.2,2.0,7.3
O=C(Nc1cccc(-c2ccc(N3CCCCC3)nn2)c1)c1ccc(Br)o1,·,·,·,-25.9,·,·
CCN(CC)C(=O)Oc1ccc(Cl)c2cccnc12,9.6,0.3,-22.1,22.7,0.3,5.4
O=C1C(Cl)=C(NCCN2CCCCC2)C(=O)c2ccccc21,9.5,7.1,95.1*,?,41.8*,26.1
CC(C)(C)C1CCC(OC(=O)C[N+]2(C)CCCCC2)CC1 (stereo not given),-14.6,32.1*,8.2,-4.0,-3.2,40.5*
O=C(NCCOc1ccccc1)c1cc(S(=O)(=O)N2CCOCC2)ccc1F,-5.2,·,·,23.5,5.7,·
Cc1cc(-n2c(C)cc(C(=O)COc3ccccc3[N+](=O)[O-])c2C)no1,-29.8,1.7,-25.0,-67.5,-2.4,7.3
O=Cc1cc2ccccc2nc1SCc1ccc(Cl)cc1,-3.8,3.0,2.6,95.2*,-0.5,2.6
Cn1c(COc2ccc(Cl)cc2)nnc1SCC(=O)NC1CCCC1,12.6,·,·,5.6,2.8,·
CC(C)CC1CCCCC1OC(=O)C[N+]1(C)CCCCC1 (stereo not given),-0.9,56.7*,-24.9,20.5,0.5,62.6*
COC(=O)/C(=C\Nc1ccccc1N)c1ncc(C(F)(F)F)cc1Cl,-80.8,-0.6,-39.8,-8.0,-0.9,2.0
O=C(N/N=C/c1ccc([N+](=O)[O-])o1)c1cc2ccccc2o1,-0.5,2.1,·,65.8*,-11.5,-1.6
COc1ccccc1NC(=O)C(=O)/C=C(\O)c1ccccc1,-41.9,-0.8,·,-130.7,-1.0,0.1
N#Cc1ccc(/C=N/N=C(N)N)cc1,-16.7,2.9,-15.0,-5.0,3.6,6.0
COC(=O)c1cn(C(=O)c2ccc(C)cc2C)c2ccccc12,0.7,4.7,53.5*,-28.8,5.5,8.5
